Screening data (PubChem)
TTR transcr act = TTR transcription activation, primary screen | 92,000 tested, 1.3% active | activation, % at 16.7 µM | AID 1117267 | SH-SY5Y TTR promoter Gaussia luciferase, luminescence; 100% = recombinant luciferase protein wells;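 active = activation above the mean of all tested compounds plus 3 SD, cut at about 9.5% in these data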;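 also: cells exposed to compounds for one day before reading; 0% = median of all test compound wells on the plate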
TTR inh HuH7 = HuH7 TTR transcription inhibition, counter-screen; HuH7 TTR promoter-Gaussia luciferase reporter, luminescence; 1,100 tested, 4% active; AID 1117279; inhibition, % at 16.7 µM; shares compounds with TTR transcr act;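 active = average inhibition above the solvent-only control wells' mean plus 3 SD, cut at about 15% in these data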;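 also: 0% = cells with DMSO only and 100% = cells with inhibitor control FD; inhibitors lower well luminescence so higher value means more inhibition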
TTR act confirm = confirmation of human transthyretin transcription activators; activation, % at 16.7 µM; shares compounds with TTR transcr act; SHSY5Y TTR promoter Gaussia luciferase, luminescence; 100% = purified Lucia enzyme wells, no cells; AID 1117280; 1,100 tested, under 10 active;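 active = mean activation above a set limit taken from the earlier primary screen, cut at about 11% in these data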;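 also: 0% = DMSO-treated cells and 100% = recombinant Lucia luciferase without cells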
Numbers without * were called inactive. The sample as a whole holds a higher share of hits than the screen did.

SMILES	TTR transcr act	others
Nc1[nH]c(C(=O)c2ccccc2)c(-c2ccccn2)c1C(=O)c1c[nH]c2ccc(Br)cc12	1
COC(C(=O)Nc1ccccc1F)c1ccccc1 (stereo unspecified)	15*	TTR inh HuH7=-7;TTR act confirm=0
CCn1c(N2CCN(S(=O)(=O)c3ccc(OC)cc3)CC2)nc2ccccc21	14*	TTR inh HuH7=-12;TTR act confirm=-1
Cc1ccc(C(=O)OCC(=O)NCc2ccc(F)cc2)o1	5
Cc1ccccc1CSc1nnc(C)c(=O)[nH]1	0
O=C(Nc1ccccc1N1CCOCC1)c1ccc2ccccc2c1	-1
CC(C)(C)[C@@H]1CCC(=O)N(CC[C@H](N=[N+]=[N-])c2ccccc2)CC1	0
CCNC(=O)Nc1ccc2c(c1)C(=O)N(C)[C@H]1CC[C@@H](CC(=O)NCCN3CCCC3)O[C@@H]1CO2	2
CCOC(=O)CN(C(=O)COc1nc(C)cc(C)c1C#N)c1ccc(F)cc1	-1
COc1ccc(NC(=O)CC2C(=O)NCCN2C(=O)Nc2ccc(C(F)(F)F)cc2)cc1 (stereo unspecified)	0
CCOc1ccc(NC(=O)C2CCCN(C(=O)NCc3ccccc3)C2)cc1 (stereo unspecified)	11*
COC(=O)[C@]12C[C@H](CC(=O)N3CCN(C(=O)C4CC4)CC3)C(=O)N(CCc3ccc(OC)c(OC)c3)C1=C[C@H](COCc1ccccc1)O[C@@H]2C	2
O=C(COC(=O)c1cccnc1Cl)Nc1cccc(S(=O)(=O)N2CCOCC2)c1	-1
O=C(NNC(=O)C1CCCCC1)c1cnccn1	12*	TTR inh HuH7=-9;TTR act confirm=0
CCOC(=O)CSCC(=O)Nc1ccc(S(=O)(=O)N2CCCCC2)cc1	-2
COc1ccc(Cn2cc(COC(=O)NCCc3c[nH]c4ccccc34)nn2)cc1	2
O=S(=O)(Nc1nccs1)c1cnc(Cl)c(Br)c1	1
COc1ccc(Cn2ccc3ccc(-c4ccc5ccn(C(=O)c6ccccc6)c5c4)cc32)cc1	-1
CCC1(c2ccccc2)NC(=O)N(CC(=O)N(c2ccccc2)C2CCS(=O)(=O)C2)C1=O (stereo unspecified)	5
CCOC(=O)[C@]12CCCC=C1N(CCCOC)C(=O)[C@@H]2CC(=O)NCc1ccccc1	-1
CC(=O)c1ccc(N2CCN(C(=O)c3ccccc3SCC(=O)NCc3ccco3)CC2)c(F)c1	-2
O=C(NCCc1c[nH]c2ccccc12)OCc1cn(Cc2ccc(F)c(F)c2)nn1	0
CCOCC(=O)NCc1ccc2c(c1)OCO2	12*	TTR inh HuH7=-13;TTR act confirm=0
CC1=C(C(=O)Nc2cccc(C(=O)NC(C)c3ccccc3)c2)SCCO1 (stereo unspecified)	11*	TTR inh HuH7=-11;TTR act confirm=-1
N#Cc1ccc(NC(=O)OC2CC3CC2[C@H]2CCCCN2C3)cc1 (stereo partly specified)	1
SMILES	TTR transcr act	others
C[C@@H](N)P(=O)(O)C[C@H](Cc1ccccc1)C(=O)O	4
CCSc1ccc([C@@H]2[C@H]3C(=O)N(C)C(=O)[C@H]3[C@]3(C(=O)OC)CCCCN23)cc1	-1
CC(NC(=O)[C@H](C)NC(=O)c1ccco1)c1ccc(S(N)(=O)=O)cc1 (stereo partly specified)	-1
CCOc1ccc(CCNC(=O)C2CCCCC2)cc1OCC	-1
COCCCNC(=O)C[C@H]1C[C@@]2(C(=O)OC)C(=C[C@H](C3CCCC3)O[C@@H]2C)N(Cc2ccco2)C1=O	0
c1ccc(CNc2ncnc3c2cnn3-c2ccccc2)cc1	1
COc1ccc(C(C)n2c(C)c3c(C)nnc(C)c3c2C)cc1 (stereo unspecified)	9.8*	TTR inh HuH7=-9;TTR act confirm=1
CCN1C(=O)[C@H]2[C@@H](c3ccc(OC)cc3)N[C@]3(CCCN(Cc4ccco4)C3=O)[C@H]2C1=O	4
O=C(O)CCc1nc(-c2cccs2)no1	-1
CC1CCc2nc3ccccc3c(C(=O)OCC(=O)N(C)C3CCS(=O)(=O)C3)c2C1 (stereo unspecified)	0
O=C(NNc1nc(N2CCOCC2)nc(N2CCOCC2)n1)c1ccccc1	23*	TTR inh HuH7=-13;TTR act confirm=0
C[C@H]1[C@@H](OC(=O)Nc2ccc(Br)cc2)CC[C@@]23CCCN2C(=O)CCC[C@@H]13	3
CCCCN1CCS(=O)(=O)N(Cc2cn(Cc3ccc(C)cc3)nn2)C(C(=O)OC)C1 (stereo unspecified)	-1
COc1ccc(OC)c(N(CC(=O)Nc2ccccc2F)S(=O)(=O)c2ccccc2)c1	-2
CC1(C)CC(=O)C=C(c2ccc(CO)cc2)C1=O	0
C#CCN1C(=O)[C@@](O)(c2cccn2C)c2cc(F)ccc21	-1
CC(=O)c1ccc(OCCCC(=O)N2CCN(S(=O)(=O)c3cccs3)CC2)cc1	-1
Cc1sc2ncnc(NCC(c3ccco3)N(C)C)c2c1C (stereo unspecified)	-1
CC(=O)c1ccc([C@H](O)[C@@H](C(=O)N(C)c2ccccc2)C2CC2)cc1	5
O=C(COC(=O)C1=COCCO1)Nc1cccc(S(=O)(=O)N2CCOCC2)c1	14*	TTR inh HuH7=-7;TTR act confirm=0
COC(=O)c1cc(COC(=O)CNC(=O)c2cccc(C)c2)oc1C	-1
O=C(Cn1nc(C(F)(F)F)c2c1CCCC2)NCc1ccco1	14*	TTR inh HuH7=-22;TTR act confirm=-1
C=CS(=O)(=O)N(C(=C)C(=O)OC)S(C)(=O)=O	-1
COc1cc(NS(=O)(=O)c2ccc(NC(=O)COc3ccc(C)cc3)cc2)nc(OC)n1	0
S=C(Nc1cc(Cl)cc(Cl)c1)NC(c1ccccc1)c1ccccc1	-2
SMILES	TTR transcr act	others
COC(=O)C12CCCN1C1C(=O)N(Cc3ccc(C(N)=O)cc3)CC1C2 (stereo unspecified)	-1
C[C@H]1CN(S(=O)(=O)C(C)(C)C)[C@H](CCO)/C1=C\CCO	3
COc1ccc(C(=O)NC(CCSC)C(=O)NC2CC2)cc1 (stereo unspecified)	0
CC1(C(=O)Nc2ccc3ccccc3c2)CCC(=O)N1CC(F)(F)F (stereo unspecified)	13*	TTR inh HuH7=-14;TTR act confirm=1
O=C(CCN1C(=O)COc2ccccc21)N1CCN(c2ccccn2)CC1	-1
Cc1ccc(NC(=O)CCc2c(C)nn(-c3ccc(N4CCOCC4)nn3)c2C)cc1	1
O=C(OCc1ccccc1F)c1cc2ccccc2cc1O	11*	TTR inh HuH7=-4;TTR act confirm=1
C[C@H]1C2CC(OC(=O)Nc3cccc(F)c3)C(C2)[C@H]2CCCCN21 (stereo partly specified)	1
FC(F)(F)c1ccc(Cn2ccc3ccc(-c4ccc5ccn(Cc6ccc(C(F)(F)F)cc6)c5c4)cc32)cc1	0
Cc1cc2c(s1)c1cnn(Cc3cc(F)c(F)cc3F)c(=O)c1n2C	-2
CC(C)c1ccc(NC(=O)OC2CCC23CCC(c2ccccc2)CC3)cc1 (stereo unspecified)	2
